# According to PubChem BioAssay (Tox21):
# Unmarked numbers belong to inactive results. Inconclusive results are not listed. Where a call stands in place of a potency, no number is given. Active and inactive are the calls of the source. Unless noted, the call rests on the fitted dose curve; in most records, active means well fitted curve in the direction sought with a large enough effect in the repeat runs; inconclusive means weak or mixed curves; inactive means no such curve, though single readings can be large; an effect the other way counts as inactive or inconclusive.
# Columns and labels:
# [1] = qHTS assay to identify small molecule antagonists of the estrogen related receptor (ERR) signaling pathway from Tox21 library - cell viability counter screen (AID 1224834); further: nearly all actives have a fitted effect of over 30% in size
# Summary of the method: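 Compounds in DMSO were pinned onto ERR cells that had been incubated for 6 h, and the plates were held at 37 C for 17.5 h. CellTiter-Fluor reagent was then added and fluorescence was measured after 30 min.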
# [2] = biological target: Luciferin 4-monooxygenase (Photinus pyralis) (UniProt P08659); assay: qHTS assay to identify small molecule inhibitors of firefly luciferase (AID 1224835); further: nearly all actives have a fitted effect of over 25% in size; further: potency means the concentration at half of the fitted maximal effect
# Summary of the method: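 Biochemical qHTS: compounds run as interplate titrations against purified firefly enzyme, with D-luciferin and ATP each at its KM concentration. Light output recorded by CCD imaging.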
# [3] = qHTS assay to identify small molecule agonists of the constitutive androstane receptor (CAR) signaling pathway - cell viability counter screen (AID 1224836); further: nearly all actives have a fitted effect of over 45% in size
# Summary of the method: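 Compound titrations (15 concentrations) went onto HepG2-CYP2B6-hCAR cells 4 h after seeding, alongside PK11195 at a final 0.75 uM; a 23 h, 37 C/5% CO2 incubation preceded CellTiter-Fluor viability measurement.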
# [4] = qHTS assay to identify small molecule antagonists of the constitutive androstane receptor (CAR) signaling pathway - cell viability counter screen (AID 1224837); further: nearly all actives have a fitted effect of over 45% in size
# Summary of the method: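 Cells are seeded, rested 4 hr at 37 C/5% CO2, dosed with compound (15-point series) and 50 nM CITCO, incubated a further 23 hr, and then CellTiter-Fluor reagent is added before fluorescence is read. The line is HepG2 with stable hCAR and CYP2B6-2.2kb.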
# [5] = biological target: Nuclear receptor subfamily 1 group I member 3 (Homo sapiens) (UniProt Q14994); assay: qHTS assay to identify small molecule antagonists of the constitutive androstane receptor (CAR) signaling pathway (AID 1224838);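 further: HepG2 cells stably expressing hCAR with CYP2B6 luciferase reporter stimulated by CITCO; nearly all actives have a fitted effect of over 40% in size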
# Summary of the method: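 Luminescence from a CYP2B6-2.2kb promoter reporter in hCAR-expressing HepG2 cells reflects CAR signaling. Cells received compounds at 15 concentrations and 50 nM CITCO (final), then incubated 24 h at 37 C/5% CO2.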
# [6] = biological target: Nuclear receptor subfamily 1 group I member 3 (Homo sapiens) (UniProt Q14994); assay: qHTS assay to identify small molecule agonists of the constitutive androstane receptor (CAR) signaling pathway (AID 1224839); further: nearly all actives have a fitted effect of over 15% in size; further: potency means the concentration at half of the fitted maximal effect;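 on activation: HepG2 cells stably carrying human CAR and a CYP2B6 luciferase reporter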
# Summary of the method: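 In this screen, CAR-driven CYP2B6 promoter activity is measured by luminescence in HepG2-CYP2B6-hCAR cells after 24 h with test compounds and 0.75 uM PK11195 (final concentration).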
# [7] = qHTS assay to identify small molecule antagonists of the estrogen related receptor signaling pathway with the pleiotropic PPARgamma coactivator (PGC) from Tox21 10K library - cell viability counter screen (AID 1224840; active means well fitted cell-killing curve with a large enough effect in the repeat runs, not every such curve was filed as active; further: nearly all actives have a fitted effect of over 40% in size)
# Summary of the method: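 Cell viability is measured by CellTiter-Fluor fluorescence in PGC/ERR cells that receive compounds after a 6-hour attachment period and are then incubated 17.5 hours at 37 C.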
# [8] = biological target: Thyrotropin receptor (Homo sapiens) (UniProt P16473); assay: qHTS assay to identify small molecule agonists of the thyroid stimulating hormone receptor (TSHR) signaling pathway (AID 1224843; calls by dose curve; further: nearly all actives have a fitted effect of over 45% in size)
# Summary of the method: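 HEK293/TSHR, 800 cells/well; cpd 30 min RT; add cAMP-d2 + anti-cAMP-cryptate, 1 h RT; fluorescence read on plate reader. 15-pt titration, n=3.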
# [9] = qHTS assay to identify small molecule agonists of the hypoxia (HIF-1) signaling pathway - cell viability counter screen (AID 1224844; calls by dose curve; further: nearly all actives have a fitted effect of over 50% in size)
# Summary of the method: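 Viability counter screen: HRE-bla ME-180 cells plated 5 hrs before compound addition, treated 17 hrs at 37C and 5% CO2, then CellTiter-Glo added after the FRET reporter read; luminescence after 30 min.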
# [10] = qHTS assay to identify small molecule agonists of H2AX (AID 1224845; active means well fitted activation curve with a large enough effect in the signal ratio in the repeat runs, not every such curve was filed as active; the % refers to the signal ratio)
# Summary of the method: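 Wild-type CHO-K1 cells, plated overnight, exposed 3hr at 37C to 15 concentrations (0.76% DMSO final). Lysed, then HTRF anti-pH2AX (S139) cryptate and anti-H2AX-d2 antibodies, 24 hr room temperature; 665/620 nm emission read.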
# [11] = qHTS assay to identify small molecule agonists of the hypoxia (HIF-1) signaling pathway (AID 1224846; active means well fitted activation curve with a large enough effect in the signal ratio in the repeat runs, not every such curve was filed as active; the % refers to the signal ratio)
# Summary of the method: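 Agonist mode reporter screen. ME-180 cells stably expressing bla under HRE control received test compounds in DMSO for 17 hrs (37C, 5% CO2), and beta-lactamase activity was then detected with the CCF4-AM FRET substrate.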
# [12] = qHTS assay to identify small molecule agonists of H2AX - cell viability counter screen (AID 1224847; calls by dose curve; further: top concentration of the series differs between compounds; nearly all actives have a fitted effect of over 30% in size)
# Summary of the method: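 Read-out: CellTiter-Glo luminescence, 30 min RT. Cells: wild-type CHO-K1, 1000/well, 10% FBS, plated overnight at 37C. Treatment: 15 concentrations, 3 hr, 37C, 0.76% DMSO.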
# [13] = qHTS RealTime-Glo MT Cell Viability Assay in HEK293 cells - 32 hour (AID 1224868); further: top concentration of the series differs between compounds; nearly all actives have a fitted effect of over 50% in size
# Summary of the method: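 HEK293 cells seeded with NanoLuc/prosubstrate reagent, rested 5 h at 37 C, then dosed and kept at 37 C up to 40 h. Nonlytic real-time luminescence from viable cells read at 0, 8, 16, 24, 32 and 40 h.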
# [14] = A CellTox Green Cytotoxicity Assay to monitor cytotoxicity in HEK293 cells - 0 hour (AID 1224869); further: nearly all actives have a fitted effect of over 50% in size
# Summary of the method: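 Dead-cell fluorescence measured kinetically: asymmetric cyanine dye, HEK293, 600 cells/well, 5 h settle, 23 nL cpd/DMSO, 37 C, reads 0–40 h every 8 h.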
# [15] = qHTS assay to identify small molecule antagonists of the estrogen related receptor signaling pathway with the pleiotropic PPARgamma coactivator (PGC) from Tox21 10K library (AID 1224841; call rule not given here; further: actives are mostly falling curves and most rising ones were filed inactive; nearly all actives have a fitted effect of over 50% in size)
# Summary of the method: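 Cells stably carrying the PGC/ERR reporter, seeded at 2,000 per well, received pin-transferred compounds 6 h post-plating. Exposure lasted 18 h at 37 C. Signal: One-Glo luminescence.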
# [16] = qHTS assay to identify small molecule agonists of the estrogen related receptor signaling pathway with the pleiotropic PPARgamma coactivator (PGC) from Tox21 10K library (AID 1224842); further: nearly all actives have a fitted effect of over 15% in size
# Summary of the method: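 PGC/ERR reporter cell line, 2,000 cells per well, incubated 6 h at 37 C before 23 nL compound in DMSO was added. After 18 h at 37 C, One-Glo luminescence read following 30 min at room temperature.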
# [17] = qHTS assay to identify small molecule antagonists of the estrogen related receptor (ERR) signaling pathway from Tox21 library (AID 1224848); further: nearly all actives have a fitted effect of over 50% in size
# Summary of the method: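 Compounds dissolved in DMSO are pin-transferred onto ERR reporter cells (2,000 per well) that have settled for 6 h at 37 C. Plates then incubate 18 h at 37 C before ONE-Glo luciferase reagent and a luminescence read 30 min later.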
# [18] = qHTS assay to identify small molecule agonists of the estrogen related receptor (ERR) signaling pathway from Tox21 library (AID 1224849; calls by dose curve; further: nearly all actives have a fitted effect of over 15% in size); conditions: ERR reporter cell line, ONE-Glo luciferase, 18 h; at 92.4 µM (top of the series) unless noted
# Summary of the method: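 Quantitative HTS in agonist format: NTP ERR cell line, compounds transferred in DMSO after 6 h plating, 18 h incubation at 37 C, ONE-Glo luminescence endpoint.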
# [19] = qHTS RealTime-Glo MT Cell Viability Assay in HepG2 cells - 24 hour (AID 1224867); further: nearly all actives have a fitted effect of over 50% in size
# Summary of the method: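 HepG2 cells (600/well) were dispensed with RealTime-Glo reagents, incubated 5 h at 37 °C, then treated with compounds in DMSO for up to 40 h. Nonlytic NanoLuc luminescence reflecting viable cells was read at each stated time point.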
# [20] = qHTS assay to identify small molecule agonists of the estrogen related receptor signaling pathway with the pleiotropic PPARgamma coactivator (PGC) (AID 1224823)
# Summary of the method: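 Luminescence readout (One-Glo, 30 min RT) from PGC/ERR cell line treated 18 h at 37 C with pin-tool-delivered DMSO compound solutions; cells plated 6 h before dosing. Quantitative HTS format.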
# Sequence of Nuclear receptor subfamily 1 group I member 3 (Homo sapiens) (Q14994 whole entry, looked up): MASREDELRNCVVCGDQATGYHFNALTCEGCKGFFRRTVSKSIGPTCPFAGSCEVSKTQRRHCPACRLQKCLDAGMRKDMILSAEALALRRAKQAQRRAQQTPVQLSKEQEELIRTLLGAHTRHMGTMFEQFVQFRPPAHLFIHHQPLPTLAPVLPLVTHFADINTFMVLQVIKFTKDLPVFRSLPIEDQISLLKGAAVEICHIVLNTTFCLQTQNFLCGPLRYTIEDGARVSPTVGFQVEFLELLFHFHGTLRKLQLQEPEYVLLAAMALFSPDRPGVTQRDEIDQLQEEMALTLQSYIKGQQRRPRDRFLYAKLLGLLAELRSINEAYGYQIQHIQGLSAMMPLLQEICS
# Sequence of Luciferin 4-monooxygenase (Photinus pyralis) (P08659 whole entry, looked up): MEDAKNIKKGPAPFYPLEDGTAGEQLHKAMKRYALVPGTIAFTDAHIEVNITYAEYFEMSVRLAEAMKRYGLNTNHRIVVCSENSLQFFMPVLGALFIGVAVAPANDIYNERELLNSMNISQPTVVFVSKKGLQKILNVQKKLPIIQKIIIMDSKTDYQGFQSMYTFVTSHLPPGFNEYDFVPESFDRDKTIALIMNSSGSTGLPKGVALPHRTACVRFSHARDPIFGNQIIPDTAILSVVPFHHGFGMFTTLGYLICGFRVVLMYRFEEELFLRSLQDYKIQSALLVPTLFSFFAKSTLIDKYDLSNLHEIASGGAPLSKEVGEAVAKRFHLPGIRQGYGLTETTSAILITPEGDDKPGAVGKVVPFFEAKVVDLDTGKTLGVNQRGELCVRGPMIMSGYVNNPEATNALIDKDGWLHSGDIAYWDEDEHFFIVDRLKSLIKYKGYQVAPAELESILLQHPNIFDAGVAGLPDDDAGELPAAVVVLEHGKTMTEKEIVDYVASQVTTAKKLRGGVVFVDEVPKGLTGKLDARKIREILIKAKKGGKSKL
# Sequence of Thyrotropin receptor (Homo sapiens) (P16473 whole entry, looked up): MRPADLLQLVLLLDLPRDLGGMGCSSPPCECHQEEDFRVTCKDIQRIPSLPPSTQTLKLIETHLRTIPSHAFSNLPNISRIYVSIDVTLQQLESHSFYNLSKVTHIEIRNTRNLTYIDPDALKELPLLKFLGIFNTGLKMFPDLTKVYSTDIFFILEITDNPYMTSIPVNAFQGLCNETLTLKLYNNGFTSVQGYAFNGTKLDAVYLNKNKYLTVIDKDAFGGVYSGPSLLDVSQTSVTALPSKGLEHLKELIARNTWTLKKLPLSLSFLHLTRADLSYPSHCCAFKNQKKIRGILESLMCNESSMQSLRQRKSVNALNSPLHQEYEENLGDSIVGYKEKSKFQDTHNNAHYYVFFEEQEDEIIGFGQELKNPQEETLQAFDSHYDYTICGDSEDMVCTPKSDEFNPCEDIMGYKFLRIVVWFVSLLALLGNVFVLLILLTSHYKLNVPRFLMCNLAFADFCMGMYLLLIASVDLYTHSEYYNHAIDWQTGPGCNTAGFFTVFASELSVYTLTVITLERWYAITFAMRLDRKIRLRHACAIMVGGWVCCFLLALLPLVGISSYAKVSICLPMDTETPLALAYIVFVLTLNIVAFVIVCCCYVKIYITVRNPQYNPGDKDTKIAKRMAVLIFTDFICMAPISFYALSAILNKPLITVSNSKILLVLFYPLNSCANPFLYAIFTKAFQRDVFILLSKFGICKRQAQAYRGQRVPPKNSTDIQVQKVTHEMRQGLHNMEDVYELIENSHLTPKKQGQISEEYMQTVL
Structure (SMILES),Potency [1],Potency [2],outcome [3],outcome [4],Potency [5],Potency [6],outcome [7],outcome [8],Potency [9],outcome [10],outcome [11],Potency [12],Potency [13],Potency [14],Potency [15],Potency [16],Potency [17],"activity change, positive = activation [18]",outcome [19],outcome [20]
C#CC(O)C(CC)CCCC (stereo unspecified),inactive,inactive,inactive,inactive,inactive,inactive,inactive,inactive,inactive,inactive,inactive,inactive,inactive,inactive,–,–,–,–,–,–
CC12CCC(CC1=O)C2(C)C (stereo unspecified),inactive,inactive,inactive,inactive,inactive,inactive,inactive,inactive,inactive,inactive,inactive,inactive,inactive,inactive,inactive,inactive,inactive,2.86%,inactive,–
CCCCCCCCN(C)CCCCCCCC,inactive,inactive,inactive,inactive,inactive,inactive,inactive,inactive,inactive,–,inactive,inactive,inactive,inactive,inactive,inactive,inactive,18.3%,inactive,–
C=C(C)C1CC=C(C)C(O)C1 (stereo unspecified),inactive,inactive,inactive,inactive,inactive,inactive,inactive,inactive,–,inactive,inactive,inactive,inactive,inactive,inactive,inactive,inactive,2.44%,inactive,–
CCCCCCCCC=O,inactive,inactive,inactive,inactive,inactive,inactive,inactive,inactive,inactive,inactive,inactive,inactive,–,inactive,inactive,inactive,inactive,-1.48%,inactive,–
COC(=O)C1=C(C)NC(C)=C(C(=O)OCC(C)=O)C1c1ccccc1[N+](=O)[O-] (stereo unspecified),inactive,inactive,inactive,inactive,inactive,inactive,inactive,–,inactive,inactive,inactive,–,–,inactive,inactive,inactive,inactive,-8.69% [at 42.5 µM],inactive,–
CCCCN(CCO)CCO,inactive,inactive,inactive,inactive,inactive,inactive,inactive,–,inactive,–,inactive,inactive,inactive,inactive,inactive,inactive,inactive,3.71%,inactive,–
O=[N+]([O-])c1ccc(CCO)cc1,inactive,inactive,inactive,inactive,inactive,inactive,inactive,inactive,inactive,inactive,inactive,inactive,inactive,inactive,–,–,–,–,–,–
CCCc1ccccc1O,inactive,inactive,inactive,inactive,inactive,inactive,inactive,inactive,inactive,inactive,inactive,inactive,inactive,inactive,–,–,–,–,inactive,–
COc1cc(O)cc(O)c1,inactive,inactive,inactive,inactive,inactive,inactive,inactive,inactive,inactive,inactive,inactive,inactive,inactive,inactive,–,–,–,–,inactive,–
CCC(=O)/C=C/c1ccc(OC)cc1,inactive,35.6 µM (active),inactive,inactive,inactive,54.5 µM (active),inactive,inactive,–,inactive,inactive,–,–,inactive,inactive,inactive,inactive,-2.91%,inactive,–
C[C@H]1O[C@@H](n2cc(F)c(=O)[nH]c2=O)[C@H](O)[C@@H]1O,inactive,inactive,inactive,inactive,–,inactive,–,inactive,inactive,inactive,–,inactive,inactive,inactive,inactive,inactive,inactive,2.35% [at 42.5 µM],–,inactive
C=C(C)C(=O)NCCC[N+](C)(C)C,inactive,inactive,inactive,inactive,inactive,inactive,inactive,inactive,inactive,inactive,inactive,inactive,inactive,inactive,–,–,–,–,inactive,–
COc1ccc(COC=O)cc1,inactive,inactive,inactive,inactive,inactive,inactive,inactive,inactive,–,inactive,inactive,inactive,inactive,inactive,inactive,inactive,inactive,-0.945%,–,–
CCCCC1CCCCC(=O)O1 (stereo unspecified),inactive,inactive,inactive,inactive,inactive,inactive,inactive,inactive,inactive,inactive,inactive,inactive,inactive,inactive,inactive,inactive,inactive,0.974%,–,–
